The record followed here is PubChem BioAssay (NCATS).

Records with an inconclusive call do not appear. Calls of active or inactive are those of the source. Calls come from the whole dose curve; as a rule, active = well fitted curve in the direction sought with a large enough effect; inconclusive = small, poorly fitted or top-dose-only effect, or another doubt; inactive = no such curve, though single readings can be large; an effect the other way counts as inactive or inconclusive.

The nature of assay [1]: qHTS of pediatric cancer cell lines to identify multiple opportunities for drug repurposing: Primary screen for control Hh wild type fibroblast cells (AID 1347106).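 Note: series mostly up to about 46 µM; a drop in luminescence marks cytotoxicity and a rise apparent proliferation; nearly all actives have a fitted effect of over 55% in size.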 In outline:
(§1)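 Cells (500-1,000/well) in growth media were settled 5 h at 37 degrees C, then given compounds for 48 h. Viability was read as CellTiter-Glo luminescence. Primary runs used MIPE at 11 points (0.78 nM-46 µM) and NPC at 8 points (0.59 nM-46 µM); follow-ups used 11 points.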
For orientation: Quantitative high-throughput screening tests each substance at several concentrations.

A short description of assay [2]: qHTS of pediatric cancer cell lines to identify multiple opportunities for drug repurposing: Primary screen for Rh41 cells (AID 1347108). Note: nearly all actives have a fitted effect of over 70% in size. Note: potency is the fitted concentration of half-maximal effect. In outline: (§2)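 Plated cells (500-1,000 per well, growth media) were allowed to settle for 5 hours, treated with compound dilutions for 48 hours, then lysed with CellTiter-Glo for 15 min at room temperature before luminescence reading.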

Assay [3] can be described thus: qHTS of pediatric cancer cell lines to identify multiple opportunities for drug repurposing: Primary screen for Rh30 cells (AID 1347107). Note: nearly all actives have a fitted effect of over 75% in size. Note: potency is the fitted concentration of half-maximal effect. A digest of the protocol: as §1
Assay [4] can be described thus: qHTS of pediatric cancer cell lines to identify multiple opportunities for drug repurposing: Confirmatory screen for NB1643 cells (AID 1347109). Note: nearly all actives have a fitted effect of over 45% in size. Note: potency is the fitted concentration of half-maximal effect. A digest of the protocol: as §1
Assay [5] in a line: qHTS of pediatric cancer cell lines to identify multiple opportunities for drug repurposing: Confirmatory screen for SK-N-MC cells (AID 1347111).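 Note: cells exposed to compound for 48 h before the readout; nearly all actives have a fitted effect of over 70% in size.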 Note: potency is the fitted concentration of half-maximal effect. A digest of the protocol: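 Metabolically active cells were quantified by ATP-dependent luminescence (CellTiter-Glo, 15 min at room temperature) following 48 h treatment. Cells had been plated at 500-1,000 per well and settled for 5 h beforehand.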

Assay [6] in a line: qHTS of pediatric cancer cell lines to identify multiple opportunities for drug repurposing: Confirmatory screen for NB-EBc1 cells (AID 1347115).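 Note: cells exposed to compound for 48 h before the viability read; nearly all actives have a fitted effect of over 45% in size.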 Note: potency is the fitted concentration of half-maximal effect. In outline:
as §1

A short description of assay [7]: qHTS of pediatric cancer cell lines to identify multiple opportunities for drug repurposing: Confirmatory screen for TC32 cells (AID 1347118).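 Note: cells exposed to compound for 48 h before the read; nearly all actives have a fitted effect of over 65% in size.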 Note: potency is the fitted concentration of half-maximal effect. A digest of the protocol:
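TC32 cells, 500-1,000/well in growth medium, compound-treated 48 h at 37 °C; viability from CellTiter-Glo luminescence. Primary screen: MIPE 11-point (0.78 nM–46 µM final), NPC 8-point (0.59 nM–46 µM final); confirmatory at 11-point dilutions.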

A short description of assay [8]: qHTS of pediatric cancer cell lines to identify multiple opportunities for drug repurposing: Confirmatory screen for control Hh wild type fibroblast cells (AID 1347121). Note: nearly all actives have a fitted effect of over 70% in size. In outline:
as §1

The nature of assay [9]: qHTS of pediatric cancer cell lines to identify multiple opportunities for drug repurposing: Confirmatory screen for Rh41 cells (AID 1347123).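 Note: 48 h compound exposure; nearly all actives have a fitted effect of over 60% in size.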 Note: potency is the fitted concentration of half-maximal effect. In outline:
as §1

A short description of assay [10]: qHTS of pediatric cancer cell lines to identify multiple opportunities for drug repurposing: Confirmatory screen for RD cells (AID 1347124).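 Note: cells exposed to compound for 48 h before viability readout; nearly all actives have a fitted effect of over 65% in size.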 Note: potency is the fitted concentration of half-maximal effect. A digest of the protocol:
as §1

Assay [11] in a line: qHTS of pediatric cancer cell lines to identify multiple opportunities for drug repurposing: Confirmatory screen for Rh30 cells (AID 1347126). Note: nearly all actives have a fitted effect of over 55% in size. Note: potency is the fitted concentration of half-maximal effect. A digest of the protocol: as §1
A short description of assay [12]: qHTS of pediatric cancer cell lines to identify multiple opportunities for drug repurposing: Primary screen for MG 63 (6-TG R) cells (AID 1347105). Note: nearly all actives have a fitted effect of over 50% in size. Note: potency is the fitted concentration of half-maximal effect. A digest of the protocol: as §2
A short description of assay [13]: qHTS of pediatric cancer cell lines to identify multiple opportunities for drug repurposing: Confirmatory screen for BT-12 cells (AID 1347112). Note: nearly all actives have a fitted effect of over 55% in size. Note: potency is the fitted concentration of half-maximal effect. In outline:
as §1

Assay [14] is described as follows: qHTS of pediatric cancer cell lines to identify multiple opportunities for drug repurposing: Confirmatory screen for LAN-5 cells (AID 1347113). Note: nearly all actives have a fitted effect of over 65% in size. Note: potency is the fitted concentration of half-maximal effect. In outline:
as §1

Assay [15] is described as follows: qHTS of pediatric cancer cell lines to identify multiple opportunities for drug repurposing: Confirmatory screen for DAOY cells (AID 1347114). Note: nearly all actives have a fitted effect of over 65% in size. Note: potency is the fitted concentration of half-maximal effect. In outline: (§3)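 Viability measured as metabolically active cells via CellTiter-Glo luminescence following 48 hours of compound exposure, 11-point dilutions in confirmatory testing. 500-1,000 cells/well plated 5 hours before dosing; controls were DMSO and 2.3 µM bortezomib.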

A short description of assay [16]: qHTS of pediatric cancer cell lines to identify multiple opportunities for drug repurposing: Confirmatory screen for SJ-GBM2 cells (AID 1347116). Note: nearly all actives have a fitted effect of over 60% in size. Note: potency is the fitted concentration of half-maximal effect. A digest of the protocol:
as §3

A short description of assay [17]: qHTS of pediatric cancer cell lines to identify multiple opportunities for drug repurposing: Confirmatory screen for MG 63 (6-TG R) cells (AID 1347119). Note: nearly all actives have a fitted effect of over 55% in size. Note: potency is the fitted concentration of half-maximal effect. In outline:
as §1

Assay [18] in a line: qHTS of pediatric cancer cell lines to identify multiple opportunities for drug repurposing: Confirmatory screen for Rh18 cells (AID 1347125). Note: nearly all actives have a fitted effect of over 55% in size. Note: potency is the fitted concentration of half-maximal effect. A digest of the protocol:
as §1

A short description of assay [19]: qHTS of pediatric cancer cell lines to identify multiple opportunities for drug repurposing: Confirmatory screen for U-2 OS cells (AID 1347122). Note: nearly all actives have a fitted effect of over 65% in size. Note: potency is the fitted concentration of half-maximal effect. A digest of the protocol: as §1

As for `CCCCCCCc1ccc(CCc2cccc(O)c2C(=O)O)cc1`, the Potency entry in [1] was “inactive”.
`CCOC(=O)C1=C[C@]2(CC)CCCN3CCc4c(n1c1ccccc41)[C@@H]32`: the Potency entry in [1] and in assay [2] was “inactive” in each case.
For `COc1cccc2cc(-c3nc(C4CCC(C(=O)O)CC4)n4ncnc(N)c34)[nH]c12` (stereo not drawn), the Potency entry in [3], in assay [4], in assay [5], in assay [6], in [7] and in [8] was “inactive” in each case. Further, the Potency result in assay [10] was “inactive”. The results for the Potency in [9] and in assay [11] were 2.08 µM (active) and 10.4 µM (active), respectively.
Turning to `COc1c(Cl)cc2c([nH]c3cnccc32)c1NC(=O)c1cccnc1C`, the Potency entry in assay [1] and in assay [3] was “inactive” in each case.
With `CS(=O)(=O)Oc1ccc2c(NC(N)=O)c(C(=O)c3ccc(Cl)cc3Cl)oc2c1`, the Potency in assay [12] is 18.7 µM (active). Also, the Potency entry in assay [3] is “inactive”.
As for `CN(C)c1ccc(C2Nc3ccc4ccccc4c3C3=C2C(=O)CC(C)(C)C3)cc1Br` (stereo not drawn), the Potency entry in assay [1], in [13], in assay [14], in assay [15], in assay [8] and in assay [10] was “inactive” each time. In addition, the Potency in assay [5] was 19.1 µM (active); in [6], 42.7 µM (active); in assay [16] it was 8.27 µM (active); in assay [7], 15.1 µM (active); in [17], 7.59 µM (active).
Regarding `CC1(C)Cc2c(-c3ccccc3)c(-c3ccc(Cl)cc3)c(CC(=O)O)n2C1`, the Potency entry in assay [1] was “inactive”.
Regarding `Cc1ccc(-n2nc(C(C)(C)C)cc2NC(=O)Nc2ccc(OCCN3CCOCC3)c3ccccc23)cc1`, the Potency entry in [1], in [3] and in assay [2] was “inactive” each time.
On to `N#Cc1ccc(C(c2ccc(C#N)cc2)n2cncn2)cc1`, for which the Potency entry in [1] was “inactive”.
Regarding `COCCNCCCn1c(C(=O)CF)c(-c2ccc(C)cc2)c2c(N)ncnc21`, the Potency entry in [1] and in assay [2] was “inactive” throughout.
Regarding `CN(C(=O)c1ccc(F)cc1C(F)(F)F)C1CCN(c2nnc(-c3ccnn3C)c3ccccc23)CC1`, the Potency result in [1] is “inactive”.
Take `CN(C)C(=O)c1ccc(S(=O)(=O)c2ccc(NC(=O)[C@@](C)(O)C(F)(F)F)c(Cl)c2)cc1`: the Potency result in assay [1] and in [3] was “inactive” each time.
For the compound `O=c1[nH]c(-c2ccc(C(F)(F)F)cc2)nc2c1CSCC2`, in assay [1], the Potency result was “inactive”.
In the case of `C#Cc1cccc(Nc2ncnc3cc(OCCOC)c(OCCOC)cc23)c1`, the Potency entry in assay [12], in assay [8], in assay [10] and in assay [18] was “inactive” each time. Moreover, the Potency in assay [2] is 11.8 µM (active); in assay [5], 14.7 µM (active); in assay [7] it was 14.7 µM (active); in assay [17], 16.5 µM (active); in [9], 9.27 µM (active).
For `Nc1nc2[nH]cc(CCc3ccc(C(=O)N[C@@H](CCC(=O)O)C(=O)O)cc3)c2c(=O)[nH]1`, the Potency result in assay [1], in assay [3], in assay [13], in assay [14], in [15] and in [6] was “inactive” each time. Further, the Potency entry in [8], in assay [19], in assay [9], in assay [10], in assay [18] and in [11] was “inactive” in each case. Moreover, the values for the Potency in assay [4], in assay [5] and in assay [7] were 20.8 µM (active), 0.147 µM (active) and 0.465 µM (active), respectively.
On to `CCCn1c(=O)c2[nH]c(C34CC5CC3C[C@@H](C5)C4)nc2n(CCC)c1=O`, for which, in assay [1], the Potency entry is “inactive”.
For `Cn1cnc2c(F)c(Nc3ccc(Br)cc3Cl)c(C(=O)NOCCO)cc21`, the Potency entry in assay [1], in assay [5], in assay [13], in [14], in assay [6] and in [7] was “inactive” in each case. Further, the Potency result in [8], in assay [9], in [10], in assay [18] and in assay [11] was “inactive” throughout. For the same compound, the Potency in assay [2] is 14.8 µM (active); in assay [19] it was 16.5 µM (active).
In the case of `O=C(Nc1ccc(F)c(C(F)(F)F)c1)Nc1nnc(-c2ccncc2)s1`, the Potency result in [1] and in assay [2] was “inactive” each time.
In the case of `O=C(c1cc(Cc2n[nH]c(=O)c3ccccc23)ccc1F)N1CCN(C(=O)C2CC2)CC1`, the Potency entry in assay [4], in assay [6], in assay [16], in assay [7], in [17] and in [8] was “inactive” each time. The Potency result in assay [10], in assay [18] and in assay [11] was “inactive” each time. The Potency in assay [13] was 18.5 µM (active); in [9] it was 9.27 µM (active).
As to `CCc1cncnc1N1CCN(Cc2nc3ccc(C(F)(F)F)cc3[nH]2)CC1`, the Potency result in assay [1] was “inactive”.
On to `Cc1c(CN2CCN(C(=O)C(C)C)CC2)sc2c(N3CCOCC3)nc(-c3cnc(N)nc3)nc12`, for which the Potency is 0.118 µM (active) in assay [12]; 1.87 µM (active) in [3]; 0.235 µM (active) in assay [2]; 0.465 µM (active) in assay [5]; 0.737 µM (active) in assay [14]; 0.737 µM (active) in assay [7]. In addition, the Potency in assay [17] is 0.369 µM (active); in assay [19] it was 0.737 µM (active); in [9], 0.414 µM (active); in [10], 2.08 µM (active); in [18] it was 0.827 µM (active); in assay [11] it was 0.928 µM (active).
For the compound `COc1ccc(-c2ccc3c(N4CCOCC4)nc(N4C[C@@H](C)O[C@@H](C)C4)nc3n2)cc1CO`, the Potency in assay [12] was 0.187 µM (active); in assay [2], 0.743 µM (active); in assay [13] it was 5.22 µM (active); in [15], 9.27 µM (active); in assay [16], 1.47 µM (active); in [19], 1.65 µM (active). For the same compound, the Potency in assay [9] was 0.657 µM (active); in [10], 1.31 µM (active); in assay [18], 1.31 µM (active); in assay [11] it was 0.657 µM (active).
Take `COc1cc2nccc(Oc3ccc(NC(=O)NC4CC4)c(Cl)c3)c2cc1C(N)=O`: the Potency entry in assay [3], in assay [15], in [6], in assay [16], in assay [8] and in assay [11] was “inactive” throughout. For the same compound, the Potency was 5.9 µM (active) in assay [2]; 26.1 µM (active) in assay [5]; 14.7 µM (active) in [7]; 5.85 µM (active) in assay [9]; 14.7 µM (active) in assay [18].
For `CC(C)(Sc1ccc(CCN(CCCCC2CCCCC2)C(=O)NC2CCCCC2)cc1)C(=O)O`, the Potency entry in assay [1] is “inactive”.
As to `O=S(=O)(N=Cc1c(O)ccc2ccccc12)c1cccs1`, the Potency in assay [12] was 2.35 µM (active); in assay [2], 3.72 µM (active). In assay [3], the Potency result was “inactive”.
For the compound `CO[C@@H]1[C@H](N(C)C(=O)c2ccccc2)C[C@H]2O[C@]1(C)n1c3ccccc3c3c4c(c5c6ccccc6n2c5c31)C(=O)NC4`, the Potency in assay [12] was 0.743 µM (active); in assay [4], 3.29 µM (active); in [18] it was 4.14 µM (active). For the same compound, the Potency entry in assay [3], in [2], in assay [15], in assay [8], in assay [19] and in assay [9] was “inactive” in each case. For the same compound, the Potency entry in [11] is “inactive”.
Turning to `Cc1cc2c(F)c(Oc3ncnn4cc(OC[C@@H](C)O)c(C)c34)ccc2[nH]1`, the Potency entry in assay [1] is “inactive”.
For `COc1ccc(-c2oc3cc(OC)ccc3c2C(=O)c2ccc(C#N)cc2)cc1`, the Potency entry in [1], in assay [13], in assay [14], in assay [15], in assay [16] and in assay [17] was “inactive” each time. The Potency entry in [8], in assay [19], in assay [9], in assay [10], in assay [18] and in assay [11] was “inactive” throughout.
For `O=C(Nc1nc2ccccc2n1CCN1CCOCC1)c1cccc([N+](=O)[O-])c1`, the Potency entry in assay [1] is “inactive”. In addition, in [2], the Potency was 18.7 µM (active).
For `COc1ccc(COc2cc3oc(=O)c4cc(C(C)O)ccc4c3cc2OC)cc1` (stereo not drawn), the Potency in assay [12] and in [2] was 18.7 µM (active) each time.
Turning to `COc1ccccc1[C@H](c1cccc2ccccc12)[C@@](C)(C#N)C(=O)N1CCC(c2cccc(C(F)(F)F)c2)CC1`, the Potency result in assay [1] and in assay [3] was “inactive” in each case. Also, the Potency in [2] is 5.9 µM (active).
Consider `CNC(=O)c1ccc(C)c(-n2c(C)cc(OCc3ccc(F)cc3F)c(Br)c2=O)c1`, for which, in assay [1], the Potency result is “inactive”.
